Screens deposited in PubChem by National Center for Advancing Translational Sciences (NCATS).
Vif-A3F inh – Vif-A3F binding inhibition; HeLa A3F-eYFP + Vif (tagged APOBEC3F with the HIV-1 protein that degrades it), YFP fluorescence increase; Potency, µM (series often up to 46.1 µM), for inactives: at the highest dose activity, negative = active; 0.2% of 390,000 active; AID 602313; note: potency is the fitted concentration of half-maximal effect; % of control where 0% means no effect; nearly all actives have a fitted effect of over 65% in size
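HeLa cells stably expressing Vif plus C-terminally eYFP-tagged A3F were seeded, incubated overnight at 37 deg C, dosed with compound, incubated overnight again at 37 deg C. Yellow fluorescence (Ex 488/Em 500-530) reported blocked Vif-mediated A3F-eYFP degradation.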
PINK1 modulator – changes PINK1 expression. PINK1 immunofluorescence, high-content cytometry, 24 h. Potency, µM (doses to about 76.6 µM), for inactives: top-dose activation (PINK1 increase), actives largely listed as activators. 0.2% of 410,000 active. AID 624263; active = well fitted activation curve with a large enough effect; inconclusive = small, poorly fitted or top-dose-only effect; cell line not stated here; note: potency is the fitted concentration of half-maximal effect; % of control where 0% means no effect; nearly all actives have a fitted effect of over 65% in size
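PINK1 protein level read as immunofluorescence by microplate cytometer in a fixed, stained stable cell line after 24 h exposure to five compound concentrations, with CCCP as control.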
mIDH1 inhibitor – inhibitors of human mutant IDH1 R132H | O75874 | IDH1-R132H enzyme, NADPH consumption, diaphorase/resazurin fluorescence | Potency, µM (top dose mostly 76.6 µM), without a hit: at the highest dose activity change, negative = inhibition, most hits filed as inhibitors | 0.093% of 390,000 active; note: potency is the fitted concentration of half-maximal effect; % is set by controls: 0 for no effect and ±100 for the full control effect; nearly all actives have a fitted effect of over 65% in size
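IDH1-R132H (0.5 ug/mL) preincubated 30 min with compound, then NADPH (0.016 mM) and alpha-KG (2 mM) added; 80 min at RT, pH 7.5. Remaining NADPH coupled via diaphorase/resazurin to fluorescence (540/590 nm); concentration-response curves normalized to no-enzyme control.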
LDHA block – inhibitors of human lactate dehydrogenase A. purified LDHA, NADH/diaphorase-resazurin fluorescence; hits give low values. AID 1347041. 0.15% of 480,000 active. activity change, % (values are at about 110 or 230 µM); in the data active = activity change below about -30%; inconclusive = mostly about -25% to -30%;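 note: plate controls were DMSO wells for no effect and wells without enzyme for full effect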
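Resorufin fluorescence (ex540/em590), read at 0 and 20 min after diaphorase/resazurin addition, reports the NADH left after a 5 min room-temperature reaction of 2 nM human LDH5 with 0.06 mM NADH and 0.2 mM pyruvate.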
PTHR1 agonist – PTHR1 (human) receptor agonism | 0.075% of 410,000 active | AID 743266 | Q03431 | HEK293 GP2 PTHR1 cells, GloSensor cAMP luminescence, 1 h | Potency, µM (series often up to 115 µM), without a hit: top-dose activation, usual class: activators; note: potency is the fitted concentration of half-maximal effect; nearly all actives have a fitted effect of over 55% in size
Target sequence (Q03431 whole entry, looked up): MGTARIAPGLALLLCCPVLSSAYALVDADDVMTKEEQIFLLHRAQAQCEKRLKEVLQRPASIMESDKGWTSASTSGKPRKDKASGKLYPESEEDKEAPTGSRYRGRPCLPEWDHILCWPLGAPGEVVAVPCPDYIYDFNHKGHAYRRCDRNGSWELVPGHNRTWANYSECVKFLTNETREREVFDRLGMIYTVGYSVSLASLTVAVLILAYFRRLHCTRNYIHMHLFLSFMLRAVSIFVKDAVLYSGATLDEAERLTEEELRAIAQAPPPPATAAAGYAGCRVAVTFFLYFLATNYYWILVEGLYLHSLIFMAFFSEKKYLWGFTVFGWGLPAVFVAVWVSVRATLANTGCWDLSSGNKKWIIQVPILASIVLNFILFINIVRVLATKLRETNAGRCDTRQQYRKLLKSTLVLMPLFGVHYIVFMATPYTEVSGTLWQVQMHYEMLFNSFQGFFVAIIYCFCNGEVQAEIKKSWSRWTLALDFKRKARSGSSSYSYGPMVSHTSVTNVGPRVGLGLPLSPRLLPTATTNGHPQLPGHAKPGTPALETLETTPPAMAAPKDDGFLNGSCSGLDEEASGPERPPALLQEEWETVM
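HEK-293-derived GP2 cells expressing PTHR1 and a GloSensor cAMP reporter, 3,000/well, plated overnight, given luciferin plus IBMX (each 0.5 mM as added) for 1 h at 37 °C, then compound for 1 h at 37 °C. Luminescence was read after 15 min at room temperature.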
Vif-APOBEC3G blk – inhibitors of Vif-APOBEC3G interaction | HeLa A3G-eYFP + Vif (tagged APOBEC3G with the HIV-1 protein that degrades it), YFP fluorescence, overnight | Potency, µM (top dose mostly 46.1 µM), without a hit: at the highest dose activity, negative = active, most hits filed as inhibitors | 0.076% of 410,000 active; note: potency is the fitted concentration of half-maximal effect; % is set by controls: 0 for no effect and ±100 for the full control effect; nearly all actives have a fitted effect of over 60% in size
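HeLa cells stably expressing Vif and C-terminally eYFP-tagged A3G, seeded overnight at 37 deg C, then exposed to compound by pintool overnight at 37 deg C. Rise in yellow fluorescence (Ex 488/Em 500-530, Acumen) marks blocked Vif-driven A3G degradation.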
Resorufin autofl – interferes with resorufin fluorescence in IDH1 counter-screen. shares compounds with mIDH1 inhibitor. Resorufin detection reagent fluorescence interference, cell-free. inhibition of signal, % at 51.2 µM. 750 tested, under 10 active. AID 623980;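 note: 0% = wells with normal resorufin and full inhibition = wells lacking resorufin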
IDH1 WT – wild-type IDH1 (human) inhibition counterscreen; AID 623995; shares compounds with mIDH1 inhibitor; WT IDH1 enzyme, NADPH diaphorase/resazurin fluorescence; 9% of 750 active; Potency, µM (series often up to 115 µM), without a hit: top-dose activity change, negative = inhibition, actives largely listed as inhibitors;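 note: potency is the fitted concentration of half-maximal effect; 0% = full WT IDH1 enzyme control and full inhibition = no enzyme wells; nearly all actives have a fitted effect of over 55% in size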
IDH1 R132H conf – confirmation of human mutant IDH1 inhibitors | IDH1 R132H enzyme, NADPH diaphorase/resazurin fluorescence | Potency, µM (titrated, usually from 76.6 µM), for inactives: at the highest dose activity change, negative = inhibition, usual class: inhibitors | 83% of 750 active | shares compounds with mIDH1 inhibitor; note: potency is the fitted concentration of half-maximal effect; nearly all actives have a fitted effect of over 50% in size
* marks the source's active call; other numbers are inactive results; i = inactive; ? = inconclusive; · = no result shown; [ ] = another dose, or the depositor's remark. Compounds with a hit are over-represented: about 0.59% of the library has one in this group of screens. Unless noted, calls come from the whole dose curve; as a rule, active = well fitted curve in the direction sought with a large enough effect; inconclusive = small, poorly fitted or top-dose-only effect, or another doubt; inactive = no such curve, though single readings can be large; an effect the other way counts as inactive or inconclusive.

SMILES	Vif-A3F inh	PINK1 modulator	mIDH1 inhibitor	LDHA block	PTHR1 agonist	Vif-APOBEC3G blk	Resorufin autofl	IDH1 WT	IDH1 R132H conf
CCN(C(=O)c1cc2c(C)nc3ccccc3c2o1)c1cc(Cl)ccc1OC	-8%	-1%	33µM*	-6	-15%	-11%	-6	5%	20µM*
O=C(O)c1[nH]c2ccccc2c1C(c1cc(Br)ccc1O)c1c(C(=O)O)[nH]c2ccccc12	-1%	1%	41µM*	-6	i	1%	11	71µM*	25µM*
COc1cccc(C2c3c(-c4cc(Cl)c(C)cc4O)n[nH]c3C(=O)N2Cc2cccnc2)c1 (stereo not drawn)	·	-1%	?	-1	-4%[57.5 µM]	-5%	-1	1%	16µM*
Cc1ccc(-c2nnc(Nc3ccc(F)cc3)c3ccccc23)cc1S(=O)(=O)NC(C)C	-4%	6%	?	-4	-31%	-6%	1	7%	?
O=C1/C(=C/c2ccccc2Cl)Cc2ccccc21	·	·	·	-5	·	·	·	·	·
CCOC(=O)C1CCC(CNC(=O)N2CCCC2c2ccc(Cl)cc2)CC1 (stereo not drawn)	·	·	·	-6	·	·	·	·	·
COc1ccc(NC2=C(c3ccccc3)C(=O)c3ccccc32)cc1Cl	0%	6%	?	5	-54%	-2%	-6	-1%	7.1µM*
O=c1cc(N2CCCCC2)c(-c2ccccc2)nn1Cc1c(Cl)cccc1Cl	-19%	-2%	21µM*	1	-19%	-16%	4	9%	14µM*
CCOC(=O)c1c(NC(=O)COC(=O)c2ccccc2NC)sc(C(=O)N(C)C)c1C	1%	10%	12µM*	1	-36%	-3%	-4	10%	4.5µM*
N#CC(C#N)=C1C=CC=CN1/C(=C\c1ccco1)C(=O)c1ccc(Br)cc1	?	-1%	2%	1	-13%	-23%	·	·	·
Nc1ccc(C(=O)Oc2ccccc2)cc1	·	·	·	3	·	·	·	·	·
O=C1NC[C@H](Cc2ccccc2)N(C[C@H]2CCCN2C[C@H](Cc2ccccc2)N2C[C@H](Cc3ccccc3)N(CC3CCCCC3)C(=O)C2=O)C1=O	?	1%	?	1	-1%	?	6	-4%	?
CC(=O)c1cccc(N(C(=O)c2ccco2)C(C(=O)NC2CCCC2)c2ccccc2F)c1 (stereo not drawn)	2%	0%	23µM*	-3	i	0%	-1	4%	11µM*
Cc1ccc(C(C(=O)NC2CCCC2)N(C(=O)Cc2cccs2)c2cccc(C)c2C)o1 (stereo not drawn)	-5%	4%[38.3 µM]	9.3µM*	3	i	2%	2	5%	6.3µM*
CCCCn1c(NC(=O)c2ccccc2)c(C#N)c2nc3ccccc3nc21	?	?	7%	15	-22%	?	·	·	·
Cc1occc1C(=O)N(Cc1cccs1)C1CC1	·	·	·	-5	·	·	·	·	·
CSc1ccccc1NC(=O)/C=C/c1ccncc1	·	·	·	9	·	·	·	·	·
CCc1ccc(OCCn2c(C3CC(=O)N(Cc4ccc(F)cc4)C3)nc3ccccc32)cc1 (stereo not drawn)	4%	?	?	5	-26%	-11%	-4	-8%	?
CSc1ccc(/C=N/NC(=O)c2cc(O)cc(O)c2)cc1	8%	17%	-2%	-5	-7%	0%	·	·	·
COc1cc2nc(SCC(=O)Nc3ccc(C)cc3)n(-c3ccccc3)c(=O)c2cc1OC	·	·	·	-20	·	·	·	·	·
CCC(C)(C)NC(=O)C(c1ccc(C)o1)N(Cc1cccs1)C(=O)Cn1nnc2ccccc21 (stereo not drawn)	-10%	2%	?	-6	-12%[57.5 µM]	1%	-4	-5%	22µM*
Cc1ccc2nc(NS(=O)(=O)c3ccc(Cl)cc3)c(Nc3ccc4c(c3)OCO4)nc2c1	·	·	·	8	·	·	·	·	·
COP(=O)(OC)c1nc(C(c2ccccc2)c2ccccc2)oc1NCc1ccco1	·	·	·	1	·	·	·	·	·
CCn1c(=O)n(CC)c2cc(N3CCCC3)c(NC(=O)c3ccccc3OC)cc21	2%	-1%	-13%	-1	-16%	-1%	·	·	·
CCOc1ccc(N2C(=O)c3[nH]nc(-c4ccccc4)c3C2c2ccc(O)c(OC)c2)cc1 (stereo not drawn)	0%	0%	?	6	-33%	-9%	0	1%	20µM*
SMILES	Vif-A3F inh	PINK1 modulator	mIDH1 inhibitor	LDHA block	PTHR1 agonist	Vif-APOBEC3G blk	Resorufin autofl	IDH1 WT	IDH1 R132H conf
Cc1ccc(C(C(=O)NC2CCCCC2)N(Cc2ccccc2)C(=O)Cc2c[nH]c3ccccc23)o1 (stereo not drawn)	1%	10%	?	0	i	1%	-6	9%	?
O=S(=O)(NCC(Nc1ccc(Cl)cc1)c1ccccc1)c1ccccc1 (stereo not drawn)	1%	?	?	-2	-21%	-18%	2	-6%	22µM*
O=c1cc(Nc2ccc3c(c2)OCCO3)[nH]c(=O)n1C1CCCCC1	-12%	21%[38.3 µM]	-3%	-7	i	?	·	·	·
Cc1cc(N(CCO)CCO)ccc1C(c1ccc(N(CCO)CCO)cc1C)c1ccccc1Cl	-6%	-5%	26µM*	7	-1%	-7%	7	?	7.1µM*
CN(Cc1cccc(F)c1)C(=O)Cn1nnn(-c2cccs2)c1=O	·	·	·	2	·	·	·	·	·
Cc1ccc(CNC(=O)C2CCN(C(=O)c3csc(Nc4ccc(C)cc4)n3)CC2)cc1	·	·	·	9	·	·	·	·	·
Cc1cc(C(C)(C)C)oc1C(=O)NCCCNC(=O)c1oc(C(C)(C)C)cc1C	1%	-1%	?	-4	-4%[57.5 µM]	1%	-3	?	11µM*
COc1cc(C2c3c(-c4cc(Cl)c(C)cc4O)n[nH]c3C(=O)N2Cc2cccnc2)ccc1O (stereo not drawn)	1%	1%	?	2	i	-18%	-1	-3%	45µM*
Cc1c(/C=C(/C#N)c2ccccn2)cc(C#N)n1C	·	·	·	-8	·	·	·	·	·
